Each structure is given as a SMILES string. This is part of a sample that, as a whole, favours compounds with a hit. Of some 79,000 tested, about 15% had one in any assay. Active and inactive are the calls of the source. No stated cut-off is given here; in the data, active means growth inhibition above about 70%; inactive means the rest.

This experiment is described as follows: NCI Yeast Anticancer Drug Screen. Data for the wt2 strain (AID 169).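 Further: 0% = growth of vehicle-treated yeast cultures.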 The note with it: S. cerevisiae wt2 strain growth inhibition; at 100.0 µM; active compounds read high. In short, it runs like this:
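Treated yeast vs. vehicle-treated yeast: growth inhibition determined.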
`O=[N+]([O-])c1cc[n+]([O-])cc1`: the growth inhibition was 99% (active).
Turning to `CC1(C)CC(=O)C(/C=N/c2nc(-c3ccccc3)cs2)=C(O)C1`, the growth inhibition is 82% (active).
As to `Nc1nc(N)c2nc(CNc3ccc(C(=O)NC(CCC(=O)O)C(=O)O)cc3F)cnc2n1` (stereo unspecified), the growth inhibition was 48% (inactive).
With `COC(=O)CC1(O)C(/C=C/c2ccccc2)C(C(=O)OC)C(=O)C(C(=O)OC)C1C(=O)OC` (stereo unspecified), the growth inhibition is 7% (inactive).
With `CC(C)(C)c1ccc(NS(=O)(=O)c2ccc(N)cc2)cc1` the figure was 41% (inactive).
With `CCN(CC)CCNc1ccc([N+](=O)[O-])c2nc3ccccc3c(N)c12` the figure was 2% (inactive).
`CCCCN(CCCC)C(=O)/C=C/c1ccccc1`: the growth inhibition is 97% (active).
`O=c1[nH]c(-c2ccccc2)nc2c1sc1nc3ccccc3n12`: the growth inhibition is 5% (inactive).
In the case of `O=[N+]([O-])c1ccc2c(c1)/C(=N/N=C1c3ccccc3Cc3ccccc31)c1cc([N+](=O)[O-])cc([N+](=O)[O-])c1-2`, the growth inhibition was 94% (active).
With `CC(C)C(C)/C=C\C(C)C1CCC2C3=CC=C4CC(O)CCC4(C)C3CCC21C` (stereo unspecified) the figure was 14% (inactive); with `O=C1Nc2ccc(Br)cc2C1=Nc1ccc2c(c1)OCO2`, -27% (inactive).
In the case of `CCCCOCn1c(=O)[nH]c(=O)c2cc(Br)ccc21`, the growth inhibition is 0% (inactive).
Take `Cc1ccc(S/C(=C\C(=O)O)c2ccccc2)cc1`: the growth inhibition is 11% (inactive).
As for `O=[N+]([O-])/C=C/c1cc(Cl)c(/C=C/[N+](=O)[O-])cc1Cl`, the growth inhibition is 69% (inactive).
In the case of `Cc1cc(S(=O)(=O)Nc2nnc3cnc4ccccc4n23)c(S)cc1Cl`, the growth inhibition was 35% (inactive).
For the compound `O=C(/C=C/c1cc(Cl)cc(Cl)c1O)c1cccc(O)c1`, the growth inhibition is 98% (active).

The values above are taken from PubChem BioAssay (NCI).
